Source: PubChem BioAssay AID504523 (Broad Institute, 2011)
About 490 (0.14%) of roughly 340,000 compounds were called active. Shown is part of a subset that was picked to be rich in actives. A number with no mark means an inactive call. No stated cut-off is given here; in the data, active means inhibition above about 12%; inconclusive means no clear call, values can overlap the other calls; inactive means below about 7.3%.

target: Kelch-like ECH-associated protein 1 (Homo sapiens) (UniProt Q14145); test: disruptors of Keap1 binding to Nrf2 – biochemical, fluorescence polarization, single point, primary screen (AID 504523); conditions: Keap1 Kelch-Nrf2 peptide fluorescence polarization, 1536-well; at 9.4 µM; active compounds read high;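 further: human Keap1 Kelch domain with fluorescein labeled Nrf2 9mer peptide probe; 0% = neutral control wells and 100% = peptide positive control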
Sequence (Q14145 whole entry, looked up, the tested form may be a part): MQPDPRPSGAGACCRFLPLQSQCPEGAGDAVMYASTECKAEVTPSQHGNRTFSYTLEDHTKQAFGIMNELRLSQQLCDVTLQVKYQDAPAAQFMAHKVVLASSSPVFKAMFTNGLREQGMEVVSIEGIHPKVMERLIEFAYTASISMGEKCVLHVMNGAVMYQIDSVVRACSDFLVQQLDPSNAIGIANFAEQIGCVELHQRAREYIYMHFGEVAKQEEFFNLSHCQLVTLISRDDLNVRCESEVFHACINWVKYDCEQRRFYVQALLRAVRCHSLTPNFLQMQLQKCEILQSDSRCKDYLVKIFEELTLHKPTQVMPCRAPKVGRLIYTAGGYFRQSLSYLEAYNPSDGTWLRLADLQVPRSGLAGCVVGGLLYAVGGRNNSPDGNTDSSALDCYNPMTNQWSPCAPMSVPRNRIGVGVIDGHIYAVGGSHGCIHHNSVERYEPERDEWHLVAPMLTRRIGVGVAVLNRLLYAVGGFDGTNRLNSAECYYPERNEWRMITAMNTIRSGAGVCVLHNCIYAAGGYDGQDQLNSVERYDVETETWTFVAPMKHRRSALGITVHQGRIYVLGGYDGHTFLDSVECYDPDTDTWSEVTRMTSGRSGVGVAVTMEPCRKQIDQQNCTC

Going from `CC1(C)CC(=O)C(N=Nc2ccc(S(=O)(=O)N3CCCCCC3)cc2)=C(O)C1` to `CC1(C)CC(=O)C(C2=NC(C)(C)Cc3ccccc32)=C(O)C1`, the inhibition falls from 5.03% to -1.79%.

First: CN1CCOC1c1ccc(C2OCCN2C)cc1 (centres undefined)
Second: CC(C)(C)c1ccc(CCC2OCC(CN3CCOCC3)O2)cc1 (centres undefined)
The inhibition of the first is lower: 1.77% for the first, 3.61% for the second.

Compared with `COC(=O)Cc1c(-c2[nH]c3ccccc3c2CC(=O)OC)[nH]c2ccccc12`, `CCCC(NC(=O)c1ccccc1)c1nc2ccccc2n1Cc1ccc(C(=O)OC)o1` (centres undefined) is lower in inhibition: -0.936% for the first, -2.49% for the second.

Compared with `O=C(C[n+]1cc(Br)cc2ccccc21)c1ccc(F)cc1`, `Cc1cccc(N=Nc2c(O)[nH]c3ccc(F)cc23)c1` is higher in inhibition: -7.79% for the first, 0.392% for the second.

First: CCN1CCC(O)(/C=C/c2ccc(C)cc2)C(C(=O)/C=C/c2ccc(C)cc2)C1 (centres undefined)
Second: COc1ccc(C(CNC(=O)c2cc(S(=O)(=O)Nc3cccc(C)c3)ccc2C)N2CCCC2)cc1 (centres undefined)
The inhibition of the first is lower: -56.9% for the first, -2.75% for the second.

First: CCC1CCC2(CC1)NC(=O)N(CC(=O)Nc1ccc(OC)cc1)C2=O (centres undefined)
Second: CCC(C)(C)c1ccc(Oc2ccc(NC(=O)COC(=O)C3=COCCO3)cc2)cc1
The inhibition of the first is lower: -5.89% for the first, 1.96% for the second.

Compared with `COc1cccc(CN2CCNC(=O)C2CC(=O)N(C)CCc2ccccn2)c1` (centres undefined), `Cc1nc(CN(C)C(=O)CC2C(=O)NCCN2Cc2ccc(F)cc2)cs1` (centres undefined) is lower in inhibition: -0.18% for the first, -0.6% for the second.

Compared with `CCOC(=O)C1(Cc2ccccc2C)CCCN(S(C)(=O)=O)C1` (centres undefined), `CCOC(=O)N1CCN(C(=O)COC(=O)c2cccc(S(C)(=O)=O)c2)CC1` is higher in inhibition: -4.08% for the first, 1.11% for the second.

First: Cc1ccc(F)cc1NC(=O)N1CCCN(c2ccc(C(F)(F)F)cn2)CC1
Second: Cc1ccc(-n2ncc(C(=O)NC3CC3)c2C2CCN(C(=O)OC(C)(C)C)CC2)c(C)c1
The inhibition of the first is lower: -5.94% for the first, -3.33% for the second.

First: OC1CSc2nc3ccccc3n2C1 (centres undefined)
Second: O=C(O)CC(c1ccccc1)n1cnnn1 (centres undefined)
The inhibition of the first is higher: 1.42% for the first, -4.84% for the second.

Going from `CCOC(=O)c1c(C)n(C)c2ccc(OC)c(NC(=O)CN3CCC4(CC3)OCCO4)c12` to `COC(=O)c1sc(N)c(C(=O)OC)c1COC(=O)CNS(=O)(=O)c1ccc(C)cc1`, the inhibition rises from -2.53% to 2.32%.

Compared with `Cc1cccc(NS(=O)(=O)c2ccc(C)c(C(N)=O)c2)c1`, `CN(CC(=O)Nc1ccc(C(N)=O)cc1)S(=O)(=O)c1ccc2c(c1)OCCO2` is higher in inhibition: -6.17% for the first, -4.93% for the second.

Compared with `C/C(=N/NC(=S)Nc1ccccc1)c1ccc2c(c1)OCO2`, `CC(=O)Nc1ccc(S(=O)(=O)NNC(=O)CCc2ccccc2)cc1` is lower in inhibition: -4.81% for the first, -9.19% for the second.

Compared with `Cc1ccc(NC(=O)CSc2sc3c(O)cc(=O)[nH]c3c2C#N)cc1C`, `COc1cccc(NC(=O)CN(C)C(C)C(=O)Nc2ccc(C#N)cc2)c1` (centres undefined) is higher in inhibition: -7.74% for the first, 4.55% for the second.

First: CC(C)(O)C#Cc1ncc(C(F)(F)F)cc1Cl
Second: Cc1ccc(OC(=O)c2cncc(Br)c2)c(C)c1
The inhibition of the first is lower: 2.69% for the first, 5.58% for the second.

Compared with `Clc1ccc2c(c1)C1=C(C(c3ccncc3)O2)C(c2ccc(Br)cc2)n2ncnc2N1` (centres undefined), `Cc1onc(-c2ccc(Cl)cc2)c1-c1ccnn1S(=O)(=O)c1ccc(Cl)cc1` is higher in inhibition: -2.67% for the first, -1.71% for the second.

Going from `COc1ccccc1NC(=O)CSc1nnc(Cn2nnc(-c3ccccc3)n2)n1-c1ccccc1` to `O=C(NNc1c2ccccc2nc2ccccc12)c1cc2ccccc2cc1O`, the inhibition falls from 0.652% to -0.162%.

Compared with `O=C(CCc1ccccc1)NNC(=O)COc1ccc(Cl)cc1`, `CC(OC(=O)c1ccccc1OCc1ccc(Cl)cc1)C(N)=O` (centres undefined) is lower in inhibition: -4.48% for the first, -6.61% for the second.

Going from `Cc1nc2ccccn2c1C(=O)NN=C1CCN(C)CC1` to `O=C(O)CC(CC(=O)N1CCOCC1)c1ccccc1` (centres undefined), the inhibition rises from -3.6% to -1.3%.

Going from `O=S(=O)(c1ccc(Br)cc1)c1nc(-c2ccccc2)oc1N1CCOCC1` to `O=C(C1=C[C@H](c2coc3ccccc3c2=O)C[C@H](OCc2ccc(CO)cc2)O1)N1CCN(Cc2ccccc2)CC1`, the inhibition rises from -9.08% to -4.23%.

Compared with `CCCNc1c(N)c(=O)c1=O`, `O=C(CCNc1n[nH]c(=O)[nH]c1=O)N/N=C\c1ccc(Br)cc1` is lower in inhibition: -1.65% for the first, -2.4% for the second.

Going from `CSCC[C@H](NC(=O)NCCc1ccc(F)cc1)C(=O)O` to `Cn1c(CCNS(=O)(=O)c2ccc(F)cc2)nnc1SCc1cccnc1`, the inhibition falls from 1.87% to -1.02%.

Compared with `COc1ccc(C2/C=C\CN(S(=O)(=O)c3cccs3)CC(=O)N2Cc2ccc(F)cc2)cc1` (centres undefined), `Cc1cccc(C2c3c(n(C)c(=O)n(C)c3=O)N=C3c4ccccc4C(=O)C32)c1` (centres undefined) is higher in inhibition: -0.104% for the first, -0.0535% for the second.

Compared with `Cc1nonc1C1CCCN1Cc1nc(-c2ccc(F)cc2F)oc1C` (centres undefined), `CN(C(=O)CC1C(=O)NCCN1Cc1ccc(F)cc1Cl)C1CCCCC1` (centres undefined) is lower in inhibition: -5.07% for the first, -12.6% for the second.

First: COCCN(C(=O)C(C)N1C(=O)c2ccccc2C1=O)c1c(N)n(CC(C)C)c(=O)[nH]c1=O (centres undefined)
Second: CCN(CC)CC(=O)Nc1nn(-c2ccccc2)nc1C(N)=O
The inhibition of the first is lower: -8.05% for the first, -0.843% for the second.

Compared with `O=C(CNC(=O)c1ccc(Br)o1)NCC1CCCO1` (centres undefined), `COC(=O)/C=C\C(=O)Nc1cccc([N+](=O)[O-])c1` is higher in inhibition: 3.4% for the first, 8.41% for the second.

`CC1(C)CC(=O)C(N=Nc2c(F)cccc2F)=C(O)C1` was tested, and the inhibition was 37.8% (active).
With `COC(=O)C[n+]1cccc2ccccc21` the inhibition was 36.4% (active).
With `Cc1cccc(NS(=O)(=O)c2ccc(C)c(C(=O)NCC(c3ccccc3)N(C)C)c2)c1` (centres undefined) the inhibition was 46.2% (active).
In the case of `Brc1ccc(C2=CC(c3ccco3)n3ncnc3N2)cc1` (centres undefined), the inhibition is reported as 36.1% (active).
`O=C(CCc1ccccc1)NNc1ccc(F)cc1` was tested, and the inhibition was 12.6% (active).
For `O=C(O)CC(Cn1cnnn1)c1ccccc1` (centres undefined), the inhibition was 20.2% (active).
In the case of `Nc1ccc2nc3c(=O)[nH]c(=S)[nH]c3nc2c1`, the inhibition is reported as 39% (active).
